We go through 40 sequences from the supplement of paper PMC6555819.

In the experiment the test system is VDR:RXRa (NR concentration 270 nM, RXRa partner concentration 90 nM). The experiment in a line: PBM binding z-score (relative to random genomic background probes); higher = stronger binding; sequences stand for … in GC…GCGATTGACAGCGTAGAATGAAGG
The method, then: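 Protein-binding microarray (Agilent 4x180K custom design, double-stranded 60-nt probes: 5' GC cap, 34-nt variable region, 24-nt constant primer region; full probe sequence given). Purified or IVT nuclear receptor:RXRα heterodimers (3:1 NR:RXRα, mostly 270:90 nM) or homodimers were incubated for 1 h in PBS with 2% milk and no ligand, then detected with Alexa488 antibodies. Fluorescence from o1-orientation probes (~5 replicates averaged) was converted to z-scores against 500 random hg19 background probes. Variable regions are seed direct-repeat (DR0–DR5) sites, all their single-nucleotide variants and half-site ablations.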
TCATATAGGAAAATGCTAGGTGAAAGTCCGATCT returned a PBM binding z-score of 0.9.
For CCGAGTAGGTTATGGGGCATTGAGGCAACGGTGA, the PBM binding z-score was 0.258.
As to TCTGCTAGCTCAGTTGGTCAGCTAACGAGCTGCC, the PBM binding z-score is -0.839.
For ATCTCTAGGTAACAAGCTCAGTGAAAGAGAGGAC, the PBM binding z-score is 0.159.
Sequence CCTACGGGGCCAAAAAGGTCATTGATGCCGATAA gave a PBM binding z-score of 5.88.
On to CCTACTGGGCCAAGGTCCTTGATCAGTCAAAGCA, for which the PBM binding z-score is -0.657.
In the case of AGAATGAAGTTATTAAGATCAGGGAATTGCGGTC, the PBM binding z-score is -0.316.
As for TCTCGGAGGACACGAAAGGTCAGAGCTCGACATC, the PBM binding z-score amounted to 3.28.
CAGCCAAGGTCAGGGCCAGTATAGGAGGAACGTT: the PBM binding z-score is 2.4.
Take GCTAGCATGCCATTTGGGTCACTCAATGACGGGC: the PBM binding z-score stood at 0.372.
In the case of GCTTGTAGAGCAAGGTTAAGAAAGACTAAGCTAA, the PBM binding z-score was -0.112.
The same measure for AGTCAATGTTCATCTAGGTAACGTAAGATATGCT: -0.275.
As for ATGTCTAGGTAAGACTCAGTTCAGTGAAGAACGC, the PBM binding z-score was 0.683.
Sequence CGTCCTAGGTCAATGCTAGGTCAGTGAAAGCATT gave a PBM binding z-score of 3.02.
Consider ATATGTAGGTTATCGGGTCACTCAGTTTGCGCAT, for which the PBM binding z-score amounted to 5.
Then ATCTCTAAGTAAAGATAGTTCAGTGAATGCAAAT, with 0.741; and CTACCAAGGTGAACATGGTCGTTGATTACTATTC, with 1.18.
The same measure for TCTAGTTGGTCACGGAAGTCACACACGACGGGTA: 0.891; for CCAGACAGGTGAGAAGGTCACTCAGCCTCGATTA: 2.66; for ATCGAAAGATCGTGAGGTGAGTATACAGAAAGGC: -0.0654.
ATCGAAAGGTCGACGAGGTGTGTATACACCGTTT: the PBM binding z-score came out at 3.81.
TCCTATAGGTAAAGGTGAAAGTCGAACGATATGA had a PBM binding z-score of 0.86.
For TGAATGAGGTTATAAGATCAGTGAACGTTGCAAA, the PBM binding z-score is 1.14.
For GCGACTGGCGCAAAGCAGGTTACCATAAGGTTGG, the PBM binding z-score was -0.716.
For ATATGTAGGTTAGCTGGGCTCATTCAGACTAGGC, the PBM binding z-score is -0.0839.
GCAACGAGGGCAAAGTTGATAGCATCTGTCGACG gave a PBM binding z-score of 1.26.
In turn, CCACCAAGGTGAACAAGGTCGTTGATTACTATTC came in with a PBM binding z-score of 6.23.
CCGAGTAGGTTATGGGGCATACAGGCAACGGTGA gave a PBM binding z-score of 0.117.
CCTATTGGGCCATCAGGTCATTGATATCAACGTT came in with a PBM binding z-score of 2.12.
Then CGAACTAGGTCATTCAGGACAGTGAATACATTGA, with 4.46; and AGTCAAAGTTCATCTAGGTAATGTAAGATATGCT, with 5.13; and CCTTACGGGTCCAGGTTATAGCACGGGTGGTACG, with -0.152.
CCCACTGGGGCATAAGGTTACCATAAGCCAGCCC: the PBM binding z-score is -0.113.
Regarding GGAACGAGGGCAAAGTAGATAGCATCTGTCGACG, the PBM binding z-score stood at 0.414.
As for GCTAGCAGGGCATTTGGGTCACTCAATGACGGGC, the PBM binding z-score is 2.15.
The sequence TAGCCTAGGTCAGATCGGGCCAGGATACGCTATA registered a PBM binding z-score of 0.248.
With CGTCTAAGGTCAATGCTAGGTCAGTGAAAGCATT, the PBM binding z-score worked out at 5.23.
Take ACTCGGAGGACAAGGGTCAGAGCTACGCCAGTGA: the PBM binding z-score was 1.91.
Sequence TAGCCTAGGTCAGATCGGTCCAGTATACGCTATA displayed a PBM binding z-score of 2.18.
The sequence AGAATTAGGTTACCAAAGATCAGGGAAACGCTTG gave a PBM binding z-score of 0.204.
